# Source: PubChem BioAssay AID623870 (Broad Institute, 2012)
# In all, about 390,000 compounds went through this assay and about 2,600 (0.67%) were called active. This excerpt belongs to a sample that is enriched for actives. Values without a mark were called inactive.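 Rule for the calls: active = mean inhibition of replicates at least 50% and at least half of replicates each reaching 50%; inconclusive = half or more replicates reach 50% but mean below 50%; inactive = the rest.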
# Molecular target: Transforming acidic coiled-coil-containing protein 3 (Homo sapiens) (UniProt Q9Y6A5)
# Assay: disruptors of ARNT/TACC3 protein interaction, primary screen, biochemical, AlphaScreen, single concentration (AID 623870);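 note: 0% = complete ARNT plus TACC3 wells and 100% = ARNT alone without TACC3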
# Settings: AlphaScreen His-ARNT PAS-B/GST-TACC3 binding, luminescence; at 9.99 µM; hits give high values; TACC3 fragment carries E629A point mutation
row,Structure (SMILES),inhibition
1,Cc1ccnc(NS(=O)(=O)c2ccc(NC(=O)c3ccc(S(=O)(=O)N4CCOCC4)cc3)cc2)n1,-1.47%
2,O=C(NC[C@@H]1[C@@H](c2ccccc2)[C@H](CO)N1C(=O)C1CCC1)NC1CCCC1,-6.78%
3,O=C(CSc1ccc(-c2ccc(-n3cccn3)cc2)nn1)Nc1ccc([N+](=O)[O-])cc1,-19.4%
4,CC(C)NC(=O)N[C@H]1CC[C@H](CC(=O)NCCCN(C)C)O[C@H]1CO,-5.48%
5,COc1ccc(S(=O)(=O)N(C)C[C@@H]2Oc3ncc(C#Cc4ccc(F)cc4)cc3C(=O)N([C@H](C)CO)C[C@@H]2C)cc1,-1.03%
6,C[C@H](CO)N1C[C@H](C)[C@H](CN(C)C(=O)Nc2cccc3ccccc23)Oc2ccc(NS(C)(=O)=O)cc2C1=O,-5.79%
7,Cc1ccc(S(=O)(=O)Nc2ccc3c(c2)C(=O)N([C@H](C)CO)C[C@H](C)[C@H](CN(C)S(C)(=O)=O)O3)cc1,-7.55%
8,C[C@H]1CN([C@@H](C)CO)C(=O)c2cc(N(C)C)ccc2O[C@@H]1CN(C)C(=O)Nc1ccc2c(c1)OCO2,12.1%
9,C[C@H](CO)N1C[C@H](C)[C@H](CN(C)C(=O)C2CCOCC2)Oc2ncc(-c3ccccc3)cc2C1=O,-4.96%
10,CCNC(=O)C[C@H]1CC[C@@H](NC(=O)C2CCOCC2)[C@@H](CO)O1,-5.26%
11,O=C(NCCCn1ccnc1)c1cc2c(s1)CCCC2,49.3% (active)
12,CCOc1cc(N2CCOCC2)c(OCC)cc1NC(=O)COc1cccc2cccnc12,59.4% (active)
13,CO[C@H]1CN(C)C(=O)c2cc(NS(=O)(=O)CC(F)(F)F)ccc2OC[C@@H](C)N(C(=O)c2ccc3c(c2)OCO3)C[C@@H]1C,8.14%
14,Cc1ccccc1OCCC(=O)Nc1c(C)n(C)n(-c2ccccc2)c1=O,5.66%
15,C[C@@H]1CCCCO[C@H](CN(C)C(=O)Nc2cccc3ccccc23)[C@H](C)CN([C@@H](C)CO)C(=O)c2cc(NC(=O)CCCN(C)C)ccc2O1,14.2%
16,CN(C)Cc1cn(CC[C@H]2CC[C@H](NS(=O)(=O)c3ccccc3)[C@@H](CO)O2)nn1,-3.47%
17,C[C@@H](O)C#Cc1cnc2c(c1)C(=O)N([C@@H](C)CO)C[C@H](C)[C@H](CN(C)Cc1cncnc1)O2,-0.882%
18,Cc1ccc(NC(=O)CSc2nn3c(=O)c(C)nnc3s2)cc1Cl,56.2% (active)
19,C=CCNC(=S)N/N=C/c1ccc(C)s1,3.54%
20,C#CCOCCOCCOCCNc1nc(N2CCN(C(=O)CCCCCCCCCCNC(=O)[C@H]([C@@H](C)CC)n3cc(CCCCN=C(N)N)nn3)CC2)nc(N2CCN(C(=O)CCCCCCCCCCNC(=O)[C@H](CO)n3cc(CCCSC)nn3)CC2)n1,9.17%
21,COc1ccc(S(=O)(=O)N2CCOCC2)c(C)c1C,-0.167%
22,COC(=O)CC1=NN(c2nc(C)cc(C)n2)C(=O)C1,13.9% (active)

row,Structure (SMILES),inhibition
1,C[C@@H]1CN([C@@H](C)CO)C(=O)c2cccc(NC(=O)c3nc4ccccc4s3)c2O[C@@H]1CN(C)Cc1ccc(Cl)c(Cl)c1,-2.22%
2,CNC[C@H]1OCCCC[C@H](C)Oc2ccc(NS(C)(=O)=O)cc2C(=O)N([C@@H](C)CO)C[C@H]1C,-0.797%
3,Cc1ccsc1/C=N/n1c(=S)[nH]nc(C)c1=O,65.9% (active)
4,CCN1CCN(C(c2cccnc2)c2cc(Cl)c3cccnc3c2O)CC1 (stereo not given),55.4% (active)
5,C[C@H]1CN([C@@H](C)CO)C(=O)Cc2cc(NS(C)(=O)=O)ccc2O[C@@H]1CN(C)S(=O)(=O)c1cccs1,-10.4%
6,O=C(C[C@@H]1CC[C@H]2[C@@H](COC[C@@H](O)CN2C(=O)Nc2ccc(F)cc2)O1)NCC1CC1,1.68%
7,CCC(=O)N(C)C[C@H]1Oc2cc(-c3ccccc3F)ccc2S(=O)(=O)N([C@H](C)CO)C[C@@H]1C,-1.89%
8,C[C@H]1CN([C@@H](C)CO)C(=O)c2cc(C#Cc3ccccc3F)cnc2O[C@H]1CN(C)C,-2.77%
9,CCOC(=O)N1CCN(C(=O)C2CCN(c3ncnc4c3sc3cccc(F)c34)CC2)CC1,-0.287%
10,CCC(=O)Nc1ccc2c(c1)OC[C@H](C)N(C(=O)c1ccncc1)C[C@H](C)[C@H](OC)CN(C)C2=O,6.95%
11,CC(C)OC(=O)N(C)C[C@@H]1OCc2ccccc2-c2c(n(C)c3ccccc23)C(=O)N([C@H](C)CO)C[C@H]1C,5.73%
12,O=C(NNC1=NCCC1)c1cccc(S(=O)(=O)N2CCCCC2)c1,30.6%
13,CC(C)CC#Cc1ccc2c(c1)O[C@H](CN(C)C(=O)c1cccnc1)[C@@H](C)CN([C@H](C)CO)S2(=O)=O,-3.52%
14,O=C(NC1CCCC1)[C@H]1[C@H](CO)[C@H]2Cn3c(ccc(-c4ccccc4)c3=O)[C@H]2N1CCc1ccccc1,5.95%
15,O=C(C[C@@H]1CC[C@@H]2[C@H](COC[C@@H](O)CN2Cc2ccc(Cl)cc2)O1)NCc1ccccc1Cl,1.65%
16,C[C@@H]1CN([C@@H](C)CO)C(=O)c2cccc(NS(=O)(=O)c3cn(C)cn3)c2O[C@H]1CN(C)Cc1ccc(Cl)c(Cl)c1,4.82%
17,CNC[C@@H]1OCCCC[C@H](C)Oc2ccc(NC(=O)Nc3ccc(OC)cc3)cc2C(=O)N([C@H](C)CO)C[C@@H]1C,-2.24%
18,COc1ccc(NC(=O)N(C)C[C@@H]2Oc3c(NC(=O)C4CCOCC4)cccc3C(=O)N([C@H](C)CO)C[C@@H]2C)cc1,26.5%
19,O=C(NCCCn1ccnc1)C(=O)NCC1OCCN1S(=O)(=O)c1cc(F)ccc1F (stereo not given),60.2% (active)
20,CNC(=O)C[C@@H]1CC[C@@H]2[C@H](COc3ccc(NC(=O)Nc4ccccc4)cc3C(=O)N2C)O1,-2.84%
21,CN1C(=O)c2cc(NS(=O)(=O)c3ccc(Cl)cc3)ccc2OC[C@H]2O[C@@H](CC(=O)O)CC[C@H]21,4.03%
22,O=C(NCC[C@@H]1CC[C@H](NC(=O)Nc2cc(F)ccc2F)[C@@H](CO)O1)Nc1ccc(Cl)cc1,-4.66%

row,Structure (SMILES),inhibition
1,Cc1cc(C(=O)Nc2ccc3c(c2)C(=O)N(C)[C@@H]2CC[C@H](CC(=O)NC4CCCC4)O[C@@H]2CO3)no1,-1.61%
2,Cc1ccc(NC(=O)C2CC2c2ccccc2)cc1 (stereo not given),-4.03%
3,CCN(C(=O)Cc1nc(N)n[nH]1)C1(C(=O)Nc2ccccc2)CCCCC1,73.1% (active)
4,CCc1n[nH]c(=S)n1/N=C/c1c[nH]c2ccc(Br)cc12,-4.96%
5,CNC[C@@H]1Oc2ccc(NC(=O)C3CCCCC3)cc2CC(=O)N([C@@H](C)CO)C[C@H]1C,-6.19%
6,COc1cc(CNCc2ccc(OC)c3ccccc23)cc(OC)c1OC,4.98%
7,Cc1c(CC(=O)NCCCCCC(=O)O)c(=O)oc2cc3occ(-c4ccccc4)c3cc12,54.3% (active)
8,COc1ccc(C#Cc2cnc3c(c2)C(=O)N([C@H](C)CO)C[C@H](C)[C@H](CN(C)C(=O)CC2CC2)O3)cc1,3.95%
9,COCCCNC(=O)Cn1cc(C(=O)C2CC2)c2ccccc21,1.82%
10,C[C@@H]1CN([C@H](C)CO)C(=O)c2cc(C#CCN(C)C)cnc2O[C@@H]1CN(C)C(=O)Cc1cccnc1,-0.97%
11,CCCNC(=O)[C@H]1[C@H](CO)[C@H]2Cn3c(ccc(C4=CCCC4)c3=O)[C@H]2N1C(=O)CC,-1.64%
12,Cc1cccc(S(=O)(=O)N[C@H]2CC[C@@H](CCNS(=O)(=O)c3ccccc3F)O[C@H]2CO)c1,1.77%
13,CCCC(=O)Nc1ccc2c(c1)C(=O)N(C)C[C@@H](OC)[C@@H](C)CN(Cc1cncnc1)[C@@H](C)CO2,-2.89%
14,COc1cc(Cl)cc(C2NC(=O)NC(C)=C2C(=O)NCc2ccccc2)c1O (stereo not given),-0.141%
15,CC(C)C#Cc1cnc2c(c1)C(=O)N([C@H](C)CO)C[C@H](C)[C@@H](CN(C)C(=O)Nc1cc(F)ccc1F)O2,2.21%
16,O=C(Nc1cc(F)ccc1F)N1CCCCN2[C@H](C1)[C@H](c1ccc(-c3cccnc3)cc1)[C@@H]2CO,-4.21%
17,C[C@@H]1CN([C@H](C)CO)C(=O)Cc2cc(NC(=O)Nc3cccc4ccccc34)ccc2O[C@@H]1CN(C)Cc1ccc(C(F)(F)F)cc1,0.147%
18,CCCNC(=O)N(C)C[C@@H]1Oc2ncc(C#CCc3ccccc3)cc2C(=O)N([C@@H](C)CO)C[C@H]1C,-5.08%
19,CCCC#Cc1ccc2c(c1)O[C@@H](CN(C)S(=O)(=O)c1cccc(OC)c1)[C@H](C)CN([C@@H](C)CO)S2(=O)=O,4.74%
20,NC(=O)C1CCN(C(=O)COc2cccc3cccnc23)CC1,-5.01%
21,CCOC(=O)C1CCN(C(=O)C2CCN(S(=O)(=O)CC)CC2)CC1,-3.42%
22,Oc1c(C(c2ccccn2)N2CCOCC2)ccc2cccnc12 (stereo not given),70.2% (active)

row,Structure (SMILES),inhibition
1,CC(C)n1cnc2c(NCc3ccccc3)cc(OCC3CCN(C)CC3)cc21,28.3% (active)
2,COc1ccc2ccccc2c1CNCc1ccccn1,55.2% (active)
3,Cc1ccc(OCC(=O)N2CCN(C(=O)c3cccnc3)CC2)cc1,-5.09%
4,O=C(O)C[C@@H]1C[C@@H]2c3cc(NC(=O)Nc4ccccc4)ccc3O[C@@H]2[C@H](CO)O1,-4.96%
5,CCN(CC)CCOc1ccc2c(c1)C(=NNC(=O)c1ccccn1)c1cc(OCCN(CC)CC)ccc1-2,58.8% (active)
6,Cc1ccc(Oc2ccc3c(c2)C(=O)N(c2cccc4cccnc24)C3=O)cc1,1.71%
7,N#CC1=C(N)Oc2c(ccc3cccnc23)C1c1ccncc1 (stereo not given),71.2% (active)
8,C[C@H]1CN([C@@H](C)CO)C(=O)Cc2cc(NC(=O)Nc3ccc(F)cc3)ccc2O[C@H]1CN(C)S(=O)(=O)c1ccc(F)cc1,-0.385%
9,C[C@@H]1CN([C@@H](C)CO)C(=O)Cc2cc(NC(=O)Nc3ccc(F)cc3)ccc2O[C@@H]1CN(C)C(=O)NC1CCCCC1,0.811%
10,CC(Nc1nc(C(F)(F)F)nc2ccccc12)c1cccs1 (stereo not given),-5.59%
11,CC(C(=O)Nc1ccc(O)c(C(=O)O)c1)N1C(=O)/C(=C/c2cccs2)SC1=S (stereo not given),55.9% (active)
12,CCC(=O)N1C[C@H]2[C@@H](c3ccccc31)[C@H](CO)N2Cc1ccccc1F,-4.33%
13,O=C(NC[C@@H]1[C@@H](c2ccccc2)[C@H](CO)N1C(=O)Cc1cccnc1)C1CC1,-0.188%
14,CCOC(=O)c1cn[nH]c1NC(=S)Nc1ccccc1,-4.6%
15,CCCNC(=O)N1C[C@@H](O)COC[C@H]2O[C@H](CC(=O)NCCCN3CCOCC3)CC[C@@H]21,-6.54%
16,O=C(C[C@@H]1C[C@@H]2c3cc(NC(=O)c4ccc5c(c4)OCO5)ccc3O[C@@H]2[C@@H](CO)O1)NCC1CC1,-5.9%
17,C[C@@H]1CN([C@@H](C)CO)C(=O)c2cccc(N(C)C)c2O[C@@H]1CN(C)S(=O)(=O)c1ccccc1,-5.11%
18,N#Cc1c(N2CCCCC2)nc(N)c2c(N)nc(SCC(=O)O)cc12,80.8% (active)
19,COc1cccc(N(CC(=O)N2CCc3ccccc3C2)S(C)(=O)=O)c1,1.07%
